Experimental findings from PubChem BioAssay AID652010 (The Scripps Research Institute Molecular Screening Center, 2013) are described below.

Screen size: about 370,000 compounds; about 4,100 (1.1%) were called active. The entries come from a sample that favours actives as a whole. Values without a mark were called inactive.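 How the source made its calls: active means inhibition above the mean over all tested compounds plus 3 SD (cut at about 3.6% in these data); inactive means the rest.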

A short description of the assay: DAX1 (NR0B1) inhibitors on StAR promoter, primary screen, cell-based, luminescence, SF-1 (NR5A1), full-length DAX-1 (AID 652010).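 Further: 0% = DAX-1 cells with DMSO and 100% = cells lacking DAX-1 with DMSO; higher inhibition means more luminescence from relief of DAX-1 repression.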 Conditions: HEK293T StAR-luciferase reporter, SF-1/DAX-1 repression relief; at 6.8 µM; active compounds read high. A general note: Reporter assays use an easily measured gene product as a stand-in for the process of interest.
Turning to `Cc1ccccc1NC(=O)C1CCN(c2ncccn2)CC1`, the inhibition was -0.57%.
With `COc1cccc(C(NC(C)=O)c2nc(-c3cnc4ccccc4c3)cs2)c1` (stereo unspecified), the inhibition was -0.06%.
As to `CC1(C)OC(=O)C2=C(CC(CCc3ccccc3)OC2c2ccc(Cl)cc2)O1` (stereo unspecified), the inhibition is -1.2%.
On to `C=CCN(C)CC#Cc1ccccc1`, for which the inhibition was 1.58%.
As for `O=C(NCc1ccccc1)[C@H]1CCCN1C(=O)[C@@H]1CCCN1C(=O)c1ccc(Cl)cc1Cl`, the figure is 0.24%.
Regarding `COc1ccc(NS(=O)(=O)c2ccc(C)c(C(=O)NCC(c3cccs3)N3CCOCC3)c2)cc1` (stereo unspecified), the inhibition was 1.82%.
In the case of `Cc1ccccc1Nc1nc(N)nc(CSc2ccccc2)n1`, the inhibition is 6.39% (active).
As to `CCOC(=O)c1c(NC(=S)Nc2ccccc2)sc2c1CCN(C)C2`, the inhibition is 0.23%.
For `O=C(CCc1ccccc1)Nc1ncc([N+](=O)[O-])s1`, the inhibition is 4.52% (active).
Regarding `Cc1c(C=O)n(C)n(-c2ccccc2)c1=O`, the inhibition is 0.3%.
In the case of `O=[N+]([O-])c1ccc(N/N=C2/CCCCC2c2ccccn2)c([N+](=O)[O-])c1` (stereo unspecified), the inhibition was -0.26%.
For the molecule `C/C(=N/NC(=S)Nc1ccccc1)c1ccc2c(c1)OCO2`, the inhibition was 0.83%.
As for `O=C(CNC(=O)c1ccc2ccccc2c1)Nc1ncccc1O`, the figure is 1.3%; as for `O=c1c2c(nc3n1CCCCC3)sc1c(O)cccc12`, 4.81% (active); as for `COc1ccccc1Cc1c(-c2ccc(Cl)cc2)nc2ccc(Cl)cn12`, 2.6%.
In the case of `Brc1ccc(C2CC(c3ccccc3)=Nc3ccccc3N2)cc1` (stereo unspecified), the inhibition is 3.86% (active).
With `Cc1cccc(C(=O)N2CCN(S(=O)(=O)N3CCCCC3)CC2)c1` the figure was 1.49%; with `CC(C)c1cccc(-c2csc(C(O)c3ccccc3)n2)c1` (stereo unspecified), 0.06%.
In the case of `COC(=O)c1cccc(Cn2ccc3ccc(-c4ccc5ccn(C(=O)c6ccccc6C)c5c4)cc32)c1`, the inhibition is -1.7%.
For `COC(=O)[C@]12C[C@H](CC(=O)NCc3ccccc3)C(=O)N(CCC3=CCCCC3)C1=C[C@H](C(C)(C)C)O[C@@H]2C`, the inhibition was -0.82%.
With `COc1ccc(C2CC=C(C(=O)O)C(c3ccccc3F)N2S(=O)(=O)c2ccc(C)cc2)cc1OC` (stereo unspecified) the figure was 0.7%.
For the molecule `CN(C)c1ccc(NC(=O)c2ccncc2)c2ccccc12`, the inhibition was -0.26%.
As for `Cc1cc(=O)[nH]c(SCC(=O)Nc2ccc(F)cc2F)n1`, the figure is 0.67%; as for `Cc1cccc(C)c1NC(=O)c1ccc(CN2CCc3ccccc3C2)cc1`, -0.37%; as for `O=c1oc(/C=C/c2ccccc2)nc2ccccc12`, 5.78% (active).
In the case of `COc1ccc(C(CNC(=O)c2cccc(NS(=O)(=O)c3ccc(C)c(F)c3)c2)N2CCCC2)cc1` (stereo unspecified), the inhibition is 2.54%.
As for `COC(=O)[C@]12C[C@H](CC(=O)N3CCOCC3)C(=O)N(Cc3ccc(Cl)cc3Cl)C1=C[C@H](C(C)C)O[C@@H]2C1CC1`, the figure is -0.52%; as for `C#CCCN([C@H](C(=O)OC)C(C)C)S(=O)(=O)c1ccc(F)cc1Br`, -0.77%.
For the molecule `COC(=O)[C@]12C[C@H](CC(=O)NCc3cccc4ccccc34)C(=O)N(CCc3ccc(OC)c(OC)c3)C1=C[C@H](C1CCCC1)O[C@@H]2C`, the inhibition was -1.59%.
Take `CCOC(=O)[C@]12CCCCC/C=C\1N(Cc1ccc(OC)cc1)C(=O)[C@H]2CC(=O)N1CCOCC1`: the inhibition was -0.42%.
For the molecule `O=C(CSc1nnc(-c2ccco2)o1)NCC(=O)c1ccccc1`, the inhibition is 1.51%.
On to `COc1cc(/C=C/C(=O)Nc2ccc(OC)c(S(=O)(=O)N3CCOCC3)c2)ccc1OCC#N`, for which the inhibition was -2.07%.
Turning to `CC1CCCN(CC(O)COc2ccc3c(c2)OCO3)C1` (stereo unspecified), the inhibition is 0.13%.
With `Cc1ccc(C(=O)N/N=C/c2sc(=O)n(Cc3cccc(C(=O)O)c3)c2Cl)cc1` the figure was -0.16%; with `CCCOP(=O)(c1ccc(N(C)C)cc1)C(O)c1cc(OC)c(OC)c(OC)c1` (stereo unspecified), 0.1%.
As for `COc1ccc(/C=C/C(=O)Nc2ccc(C34CC5CC(CC(O)(C5)C3)C4)cc2)cc1OC`, the figure is 8.95% (active); as for `CN(C(=O)CSc1nnc(Nc2ccccc2)s1)C1CCS(=O)(=O)C1` (stereo unspecified), 0.34%.
For `CC(C)(C)c1cnnn1-c1ccc([N+](=O)[O-])cc1`, the inhibition is 0.31%.
With `N#Cc1c(NC(=O)C2CCCO2)sc2c1CCCCC2` (stereo unspecified) the figure was 3.86% (active).
`O=C(Nc1cccc(Cl)c1)OC1CC2CC1[C@H]1CCCCN1[C@H]2Cc1ccccc1` (stereo partly specified): the inhibition is -0.06%.
As for `Cn1c(SCC(=O)Nc2cccc(NC(=O)c3cccs3)c2)nnc1-c1ccncc1`, the inhibition was -0.42%.
Consider `CC(C)CNc1cccc2c1S(=O)(=O)N(Cc1cn(Cc3ccccc3C(F)(F)F)nn1)Cc1ccccc1O2`, for which the inhibition is 0.13%.
Take `Cc1cc(-c2ccccc2)n2nc(C)c(-c3ccccc3)c2n1`: the inhibition was 0.27%.
Turning to `CC(C)(C)c1csc(NC2=NS(=O)(=O)c3ccccc32)n1`, the inhibition was 5.84% (active).
As to `CCc1ccc(Oc2coc3cc(O)ccc3c2=O)cc1`, the inhibition is 0.76%.
For `COC(=O)C1=C(C)N(Cc2cccc(C(F)(F)F)c2)C(=NCc2ccccc2)NC1c1ccccc1C(F)(F)F` (stereo unspecified), the inhibition is -0.23%.
With `O=C(Nc1ccn(Cc2ccccc2)n1)c1cccc(F)c1` the figure was 4.43% (active); with `O=C(c1ccccc1)c1ccc(-c2ccccc2C(=O)NC2CCCCN(Cc3ccc(Cl)cc3)C2=O)cc1` (stereo unspecified), -0.77%.
As to `O=C(c1ccc(-c2ccccc2)cc1)C1CCCN(C(=O)c2cncs2)C1` (stereo unspecified), the inhibition is -0.34%.
In the case of `Cc1cc(C)nc(NC(=O)/C=C/c2ccc(Cl)cc2)n1`, the inhibition was 0.12%.
With `COc1ccc(C(=O)COC(=O)C(O)c2ccccc2)c(OC)c1` (stereo unspecified) the figure was 3.84% (active).
Regarding `CC(C)Cc1cc(C(=O)NCCc2ccccc2)no1`, the inhibition is 4.87% (active).
With `CCC(=O)Nc1ccc(-c2ccc(N3CCCCC3)nn2)cc1` the figure was 4.53% (active).
As to `CCOC(=O)[C@@]12CCC3=C1N(CCC3)C(=O)[C@H](CC(=O)N1CCN(C(=O)c3ccco3)CC1)C2`, the inhibition is 0.29%.
Consider `CSc1nc2nc3c(c(=O)n2[nH]1)CCC3`, for which the inhibition is -0.21%.
With `O=C(COC(=O)Cc1ccccc1F)NCCc1ccccc1` the figure was 1.4%; with `COc1ccc(CCNC(=O)CSc2nc3c([nH]2)c(=O)n(C)c(=O)n3C)cc1`, 0.31%.
Regarding `COc1cccc(CNC(=O)C2CCCN(c3nc4ccccc4o3)C2)c1OC` (stereo unspecified), the inhibition is -1.08%.
Take `O=S1(=O)c2ccc(N3CCN(Cc4ccccc4F)CC3)cc2Oc2ccccc2CN1Cc1cn(Cc2ccc(Cl)cc2)nn1`: the inhibition was -0.86%.
Take `O=S(=O)(Nc1ccc2nc(N3CCOCC3)sc2c1)c1ccccc1`: the inhibition was 4.19% (active).
Take `CCCCCCc1cc2cc(-c3nnc(-c4cccc(OC)c4)o3)c(=O)oc2cc1O`: the inhibition was 1.42%.
As for `O=C1[C@@H]2C(c3cccnc3)=NO[C@@H]2C(=O)N1c1ccc(Cl)cc1Cl`, the figure is -0.39%; as for `O=C(NCCc1ccccn1)c1nc(Cn2cc([N+](=O)[O-])cn2)no1`, 0.2%.
As for `COc1ccc(-c2cn3ccc(C)cc3n2)cc1`, the figure is 5.29% (active); as for `O=C(c1cc(COc2ccc(F)cc2F)on1)N1CCOCC1`, 1.39%.
As for `COc1ccc(N2CC(C(=O)NCCN3C(=O)S/C(=C\c4cccnc4)C3=O)CC2=O)c(OC)c1` (stereo unspecified), the figure is 4.36% (active).

For orientation: inhibition means the change of the read-out against control, counted positive when it falls.
